Data from PubChem BioAssay (NCATS).
Records with an inconclusive call do not appear. Entries that show only a call come without a potency. Active and inactive are the calls of the source. Calls come from the whole dose curve; as a rule, active = well fitted inhibition curve with a large enough effect; inconclusive = small, poorly fitted or top-dose-only effect; inactive = flat fitted curve, though single readings scatter.

Each molecule was assayed against Glutathione peroxidase 1 (Homo sapiens) (UniProt P07203) (assay: Primary qHTS Assay for Inhibitors of Recombinant Selenoprotein Glutathione Peroxidase 1 (GPX1) (AID 1845191)). Conditions: recombinant GPX1, GR-coupled NADPH fluorescence, 15 min; series mostly up to 27.7 µM.
Sequence of Glutathione peroxidase 1 (Homo sapiens) (P07203 whole entry, looked up): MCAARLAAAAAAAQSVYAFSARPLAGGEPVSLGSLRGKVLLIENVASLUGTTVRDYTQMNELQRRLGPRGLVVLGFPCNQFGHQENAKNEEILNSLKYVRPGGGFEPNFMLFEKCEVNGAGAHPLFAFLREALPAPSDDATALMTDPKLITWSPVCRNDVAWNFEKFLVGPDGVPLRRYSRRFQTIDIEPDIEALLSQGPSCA
Summary of the method: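 NADPH consumption tracked by fluorescence at 340/450 nm between t=0 and t=15 min, room temperature. Final mix: 10 nM GPX1, 100 nM glutathione reductase, 1 mM GSH, 0.5 mM NADPH, 0.5 mM cumene hydroperoxide, 0.01% BSA; 30 min compound–enzyme preincubation.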
Note: nearly all actives have a fitted effect of over 65% in size.

Structure (SMILES)	Potency
CC1CCC2C(C)(C)C(O)C(O)CC2(C)C12Cc1c(O)cc(CO)c(C=O)c1O2 (stereo not given)	inactive
O=C(/C=C/c1ccc(O)cc1)OC[C@H]1O[C@H](O[C@@]2(CO)O[C@@H](CO)[C@H](O)[C@H]2O)[C@H](O)[C@@H](O)[C@@H]1O	inactive
Cc1cc(C)c2nc(-c3ccccn3)cc(C(=O)Nc3ccc(S(=O)(=O)Nc4onc(C)c4C)cc3)c2c1	inactive

Each molecule was assayed against Phospholipid hydroperoxide glutathione peroxidase GPX4 (Homo sapiens) (UniProt P36969) (assay: Primary qHTS Assay for Inhibitors of Recombinant Selenoprotein Glutathione Peroxidase 4 (GPX4) (AID 1845192)). Conditions: recombinant GPX4, GR-coupled NADPH fluorescence, 15 min; series mostly up to 27.8 µM.
Sequence of Phospholipid hydroperoxide glutathione peroxidase GPX4 (Homo sapiens) (P36969 whole entry, looked up): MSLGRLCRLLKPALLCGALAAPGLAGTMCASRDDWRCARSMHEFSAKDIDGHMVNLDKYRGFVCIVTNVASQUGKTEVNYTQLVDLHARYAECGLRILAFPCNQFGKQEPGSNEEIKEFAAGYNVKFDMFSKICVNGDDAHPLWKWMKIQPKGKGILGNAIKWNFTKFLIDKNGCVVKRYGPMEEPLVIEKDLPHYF
Summary of the method: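 NADPH consumption followed by fluorescence at 340/450 nm, t=0 and after 15 min at room temperature. Reaction started with cumene hydroperoxide (0.5 mM final) after 30 min compound–GPX4 preincubation; final 200 nM GPX4, 100 nM GR, 1 mM GSH, 0.5 mM NADPH.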

Structure (SMILES)	Potency
COc1ccc(C2COc3cc(O)ccc3C2)c(O)c1OC (stereo not given)	inactive
C/C=C/C=C/C=C/C(=O)OC1C=C2C(O)OC(=O)[C@]2(O)[C@@]2(C)CCCC(C)(C)[C@H]12 (stereo not given in full)	inactive
CC1(C)CC[C@]2(C(=O)O[C@@H]3O[C@H](CO)[C@@H](O)[C@H](O)[C@H]3O)[C@H](O)C[C@]3(C)C(=CCC4[C@@]5(C)CC[C@H](O[C@@H]6OC[C@@H](O)[C@H](O)[C@H]6O)[C@@](C)(C(=O)O)C5CC[C@]43C)[C@@H]2C1 (stereo not given in full)	inactive
COc1cc(C)c(C(=O)OC2C(C)OC(OC3CCC(C)C4C3C=C(C)C3/C(C)=C\CC/C(C)=C/C5(C)C=C(C(=O)O)C(C)CC56OC(=O)/C(=C(\O)C34C)C6=O)C(O)C2O)c(OC)c1 (stereo not given)	inactive
CCOC(=O)C(CCc1ccccc1)NC(C)C(=O)N1Cc2ccccc2CC1C(=O)O (stereo not given)	inactive
C[C@@H]1O[C@@H](O[C@H]2[C@H](Oc3cc(O)c(C(=O)CCc4ccc(O)cc4)c(O)c3)O[C@H](CO)[C@@H](O)[C@@H]2O)[C@H](O)[C@H](O)[C@H]1O	inactive
C[C@@H]1O[C@@H](OC[C@H]2O[C@@H](OCc3ccccc3)[C@H](O)[C@@H](O)[C@@H]2O)[C@H](O)[C@H](O)[C@H]1O	inactive
CC(C)C1CCC(C(=O)N[C@@H](Cc2ccccc2)C(=O)O)CC1 (stereo not given in full)	inactive
C=CC(C)(O)CCC1C(C)(O)CCC2C(C)(C)CCCC21C (stereo not given)	inactive
COc1cccc(OC)c1-c1ccc(C[C@H](NC(=O)c2c(Cl)cccc2Cl)C(=O)O)cc1	inactive
CC1CC2OCC3(O)CCC(O)C(C14CC(c1ccoc1)OC4=O)C23CO (stereo not given)	inactive
CC1(C)[C@H]2C[C@H](C/C=C\CCCC(=O)O)[C@@H](NC(=O)c3csc4ccc(O)cc34)[C@@H]1C2	inactive
C=C1CC[C@H]2[C@@](C)(CCC(OC3OC(CO)C(O)C(O)C3O)[C@@]2(C)CO)C1C(=O)CC1=CCOC1=O (stereo not given in full)	inactive
CC1(C)CC[C@]2(C(=O)O)CC[C@]3(C)C(=CCC4[C@@]5(C)CC[C@H](O)C(C)(C)C5CC[C@]43C)C2C1 (stereo not given in full)	inactive
O=C(N[C@@H]1CC[C@@H](c2cccc(F)c2F)CN(CC(F)(F)F)C1=O)N1CCC(n2c(=O)[nH]c3ncccc32)CC1	inactive
CCC(=O)OCC(=O)[C@@]1(OC(=O)CC)[C@@H](C)C[C@H]2[C@@H]3CCC4=CC(=O)C=C[C@]4(C)[C@@]3(F)[C@@H](O)C[C@@]21C	inactive
CN1CCN(C(=O)c2cc3cc(Cl)ccc3[nH]2)CC1	inactive
C=C1C(OC(C)=O)CCC2(C)CC3(O)OC(=O)C(C)=C3CC12 (stereo not given)	inactive
CC1(C)CC[C@]2(C(=O)O[C@@H]3O[C@H](CO)[C@@H](O)[C@H](O)[C@H]3O)CC[C@]3(C)C(=CCC4[C@@]5(C)CC[C@H](O[C@H]6O[C@H](CO)[C@@H](O)[C@H](O[C@@H]7O[C@H](CO)[C@@H](O)[C@H](O)[C@H]7O)[C@H]6O)C(C)(C)C5CC[C@]43C)[C@@H]2C1 (stereo not given in full)	inactive
CC1CC(=O)[C@]2(O)C(C(=O)OCCc3ccc(O)c(O)c3)=CO[C@@H](O[C@@H]3O[C@H](CO)[C@@H](O)[C@H](O)[C@H]3O)[C@H]12 (stereo not given in full)	inactive
COc1cc2nc(=NC(=O)c3cccnc3)n3c(c2cc1OC)NCC3	inactive
CCOC(=O)C(CCc1ccccc1)NC1CCCN2CCCC(C(=O)O)N2C1=O (stereo not given)	inactive
Cc1ccccc1N1CCN(S(=O)(=O)C[C@]23CC[C@H](C[C@@H]2NC(=O)[C@@H](N)CCS(C)(=O)=O)C3(C)C)CC1	inactive
COC(=O)C1(C)CCCC2(C)c3ccc(C(C)C)cc3C(O)C(O)C12 (stereo not given)	inactive
COC(O)(CC(C)C)C1Oc2cc(C)[nH]c(=O)c2O1 (stereo not given)	inactive
O=C(NC1Cc2ccccc2N(C[C@@H](O)CO)C1=O)c1cc2cc(Cl)sc2[nH]1 (stereo not given in full)	inactive
Cc1occc(=O)c1O[C@@H]1O[C@H](CO[C@@H]2OC[C@](O)(CO)[C@H]2O)[C@@H](O)[C@H](O)[C@H]1O	inactive
